Bioassay records as filed in PubChem.
HSF1 activator: increases HSF-1 driven luciferase reporter signal | NIH3T3-HGL HSF-1 luciferase reporter, MG132, 8 h; 100% = twice DMSO control signal | activation, % at 9 µM | actives 1.7% (n = 300,000) | AID 504408;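 active = mean replicate activation of at least 50% with a set share of replicates each reaching 50%; inconclusive = only one of those two conditions met; inactive = mean below 50% and too few replicates reaching it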;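 note: 0% = median of the neutral control wells and 100% = twice that signal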
dFosB act: activators of mouse delta FosB homodimer; purified delta FosB, TAMRA-CDK5 oligo fluorescence polarization; percent of positive-control signal above neutral wells; activation, % at 25 µM; actives 0.99% (n = 340,000); AID 493131;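 active = mean activation above about 17%, with every replicate also reaching it, limit read from the data, passing the limit was not always enough; inconclusive = only one of the two conditions met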
Target sequence (P13346 whole entry, looked up): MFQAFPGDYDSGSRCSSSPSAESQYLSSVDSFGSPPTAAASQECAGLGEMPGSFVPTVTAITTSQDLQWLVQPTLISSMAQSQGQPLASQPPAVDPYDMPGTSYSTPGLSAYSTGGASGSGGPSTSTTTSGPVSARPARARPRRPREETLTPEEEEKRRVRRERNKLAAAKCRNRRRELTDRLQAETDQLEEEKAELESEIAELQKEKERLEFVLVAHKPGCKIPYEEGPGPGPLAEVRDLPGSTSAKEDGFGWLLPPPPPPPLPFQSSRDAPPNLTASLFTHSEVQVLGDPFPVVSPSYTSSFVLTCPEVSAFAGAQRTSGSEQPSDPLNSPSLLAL
MPTP block: inhibitors of mitochondrial permeability transition pore. isolated mouse mitochondria, Ca2+ swelling absorbance, 30 min. inhibition, % at 10 µM. actives 1.4% (n = 360,000). AID 602449;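 active = inhibition of 50% or more, scaled per plate between neutral and stimulator controls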;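 note: 0% = DMSO wells given calcium and 100% = 1 mM EGTA wells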
Platelet DG rel: platelet dense granule release activity. actives 0.22% (n = 300,000). inhibition, %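 (compounds screened at 7.5 µM in platelet-rich plasma)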. human platelet-rich plasma, SFLLRN dense granule ATP release, luminescence;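 active = mean replicate score, as percent of positive control, at or above 50; inconclusive = mean below 50 but at least one replicate at or above 50; inactive = mean and every replicate below 50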
HSP90 refold inh: blocks HSP90-mediated luciferase refolding in reticulocyte lysate. actives 0.91% (n = 290,000). Rabbit reticulocyte lysate, luciferase refolding luminescence, 3 h. AID 1789. inhibition, % at 5.6 µM;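 active = inhibition above the screen-wide mean plus 3 SD, computed separately per campaign, cut at about 16% in these data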;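 note: 0% = DMSO wells and 100% = 60 µM geldanamycin wells; inhibitors lower the luminescence because luciferase stays unfolded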
HSF1 inh: HSF1 inhibition; AID 2098; actives 0.77% (n = 300,000); NIH3T3-HGL HSE-luciferase, MG132-induced, luminescence 8 h; stronger effect = lower value; activity change, negative = inhibition, % at 7.5 µM (by protocol);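 active = more than half of replicate wells show activity change below -50%, luminescence cut by over half; inconclusive = some wells, but at most half, below -50%; inactive = no replicate well below -50%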;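 note: luciferase reports HSF-1 transcriptional activity via heat shock element; 0% = median of DMSO wells and -100% = zero luminescence signal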
The depositor's hits bear a star; ? = inconclusive; . = no result given. Rows were chosen to be rich in hits. Some 4.9% of all compounds tested hit in one or more screens of this group.

SMILES	HSF1 activator	dFosB act	MPTP block	Platelet DG rel	HSP90 refold inh	HSF1 inh
Oc1ccc(C(=C(Cl)Cl)c2ccc(O)cc2)cc1	-2.8	.	.	6.1	-5.2	2.3
COc1ccc(C(=O)C2CCCN(Cc3ccc(C)s3)C2)c(OC)c1 (stereo not drawn)	63.4*	-8.7	2.4	-2.4	0.2	33.3
CC(C)(CN)CC(=O)O	82.7*	-7.6	0.4	-5.8	-0.4	26.0
CN1CCN(c2ccc(Cl)cc2N)CC1	-9.0	-3.1	0.3	0.5	1.8	-0.3
CCc1ccc(-c2nn(Cc3ccccc3)cc2C=O)cc1	101.8*	-6.6	0.8	0.0	-2.3	60.4
N=Cc1c(O)n(-c2ccc(C34CC5CC(CC(C5)C3)C4)cc2)c(=O)[nH]c1=O	-28.6	45.9*	-1.3	-7.6	3.3	-10.2
C=CCn1c(O)c(C(C)=NC2CC2)c(=O)[nH]c1=O	15.2	-1.9	-0.8	0.2	-2.6	5.2
C=CCN1CC[C@]23c4c5ccc(O)c4OC2C(O)C=CC3[C@H]1C5 (stereo partly drawn)	.	1.2	0.4	.	.	.
CC12CCC3C(CC=C4CC5(CCC43C)OCCO5)C1CCC2=O (stereo not drawn)	-79.1	-4.6	0.6	3.8	-0.2	-73.5*
CC(C)CNC(=O)c1c(N)n(Cc2ccco2)c2nc3ccccc3nc12	55.7*	-10.0	1.4	-3.3	0.3	29.5
COC(=O)C1CN(C#N)N(c2ccc(Cl)cc2)C12c1ccccc1-c1ccccc12 (stereo not drawn)	-95.1	-19.8	-1.6	.	4.7	-95.2*
CCC(C)n1c(O)c(C=Nc2cccc(C(F)(F)F)c2)c(=O)[nH]c1=S (stereo not drawn)	5.7	-18.2	3.4	3.7	2.7	5.3
O=C1NCN(c2ccccc2)C12CCN(C(c1nnnn1Cc1ccccc1)C1CC1)CC2 (stereo not drawn)	.	.	-1.3	.	.	.
C(#CCN1CCCCC1)CN1CCCCC1	.	.	-2.0	.	.	.
C=CCn1c(O)c(/C(C)=N/N2CCCCC2)c(=O)[nH]c1=O	67.0*	1.5	1.5	-1.6	2.4	25.4
CCc1ccc(N2C(=O)NC(=O)/C(=C\c3cccn3CCOc3ccc(C(C)C)cc3)C2=O)cc1	-8.2	-4.1	1.7	-2.0	31.0*	7.7
C[C@]12CC[C@H](O)CC1=CC(=O)C1C2CC[C@]2(C)C(=O)CCC12 (stereo partly drawn)	.	8.7	2.2	.	.	.
COc1cc2c(cc1OC)CN(c1ccc([N+](=O)[O-])c(C(F)(F)F)c1)CC2	121.2*	5.9	3.1	-3.0	2.4	91.5
O=C(NCC(c1cccnc1)N1CCOCC1)Oc1ccccc1 (stereo not drawn)	6.5	-7.3	0.9	-1.6	-1.9	14.5
COc1ccc(C2=CC(c3ccc4c(c3)OCO4)c3c(c4ccccc4oc3=O)O2)cc1OC (stereo not drawn)	.	10.3	-0.1	.	.	.
O=C(CF)NC(NC(=S)Nc1ccccc1O)C(Cl)(Cl)Cl (stereo not drawn)	53.9*	-6.3	-3.8	1.8	1.2	18.4
CN1CCN(c2ccc(N)cc2Cl)CC1	-8.2	33.1*	1.0	-4.2	5.4	-12.1
CCC(=NCC1CCCO1)c1c(O)n(-c2ccccc2C)c(=O)[nH]c1=O (stereo not drawn)	2.6	-1.2	1.0	-31.3	2.4	-2.9
CC(=O)Cc1c[nH]c2ccccc12	-92.1	.	.	-12.6	-0.3	-90.8*
N#CC(C#N)=Cc1ccc(C=C(C#N)C#N)cc1	.	-12.0	1.6	.	48.7*	.
SMILES	HSF1 activator	dFosB act	MPTP block	Platelet DG rel	HSP90 refold inh	HSF1 inh
O=Cc1cn(Cc2c(F)cccc2Cl)nc1-c1ccccc1	33.2	-7.3	3.2	-1.3	.	24.7
COC(=O)C1=C(c2ccc(OCc3ccccc3)cc2)C[C@@H]2CC[C@H]1N2C(=O)NCc1cccc(OC)c1	.	-1.9	4.7	.	.	.
N#CC(c1cccnc1)N1CCOCC1 (stereo not drawn)	7.9	3.1	-0.1	3.1	16.2*	-0.6
COc1cc2c(cc1/C=C/[N+](=O)[O-])OCO2	263.4*	5.0	7.5	4.1	12.7	190.1
COc1ccc(Oc2cc(NC(=O)c3nn(C)cc3[N+](=O)[O-])cc([N+](=O)[O-])c2)cc1	-56.6	6.2	-0.2	3.3	3.0	-53.8*
C[C@H](CO)N1C[C@H](C)[C@@H](CN(C)C(=O)Oc2ccc3ccccc3c2)OCc2cnnn2CCCC1=O	.	.	-0.2	.	.	.
C/C(=N\N1CCCCC1c1cccnc1)c1c(O)n(C2CCCCC2)c(=S)[nH]c1=O (stereo not drawn)	2.7	?	-3.8	-8.4	2.8	-3.0
O=c1[nH]c2ccccc2n1C1CCN(C(c2cc3ccccc3o2)c2nnnn2-c2ccc3c(c2)OCCO3)CC1 (stereo not drawn)	.	.	-1.0	.	.	.
O=C1C(Br)C2CCC1C2C(=O)O (stereo not drawn)	.	.	1.7	.	.	.
CCCNC(=O)c1c(N)n(Cc2ccco2)c2nc3ccccc3nc12	49.5	.	.	-4.8	5.5	49.1
CC1(C)C(C(=O)N2CCN(c3ccc(Cl)cc3)CC2)C1(C)C	-5.1	7.3	1.3	-3.8	-1.6	-4.7
C=CCn1c(O)c(C(CC)=NCC2CCCO2)c(=O)[nH]c1=O (stereo not drawn)	64.9*	-3.9	0.7	-21.1	-0.5	29.8
C=CCn1c(O)c(C(C)=NC2CCN(Cc3ccccc3)CC2)c(=O)[nH]c1=O	-90.6	.	-0.7	-6.8	-0.9	-87.8*
O=c1[nH]c(=O)n(-c2ccc(Br)cc2)c(O)c1C=NC(CO)(CO)CO	22.9	.	1.4	-10.4	4.0	1.9
CC(C)(O)C(=O)Nc1ccc([N+](=O)[O-])c(C(F)(F)F)c1	.	-2.0	-0.4	.	.	.
Cc1ccc(OCCn2cccc2/C=C2/C(=O)NC(=O)N(Cc3ccco3)C2=O)cc1	18.3	-4.8	2.1	-3.0	-2.5	4.9
CCCCC1C(=O)NC(=S)NC1=O	-69.7	.	.	-14.0	1.7	-66.7*
COCCNC(=O)c1c(NC(=O)c2ccc(Br)o2)n(Cc2ccccc2)c2nc3ccccc3nc12	65.9*	-2.9	3.1	3.0	0.0	29.7
COCCCNC(=O)c1c(N)n(Cc2ccco2)c2nc3ccccc3nc12	114.9*	.	2.5	-13.1	0.5	80.6
CC(C)(C)C(=O)N1Cc2cc(N3CCCCC3)ccc2-n2nncc2C1	.	.	1.1	.	.	.
CCCC(C)n1[nH]c(=O)c2c1NC(=O)CSC2c1ccccc1 (stereo not drawn)	2.5	-5.4	0.6	1.7	-1.8	-7.1
CC12C(C(=O)O)C1(c1ccccc1)C2C(=O)O (stereo not drawn)	.	-2.2	-1.4	.	.	.
CSc1ccc(CNC(C)C(O)c2ccccc2)cc1 (stereo not drawn)	1.1	-8.2	-1.5	0.0	2.9	-9.8
COc1ccc(Br)cc1CN1CCN(CCO)CC1	-89.1	0.9	-0.5	3.4	1.6	-87.3*
COc1cc(/C=C/[N+](=O)[O-])ccc1OC(=O)c1cccnc1	38.5	0.3	9.3	-2.4	2.5	22.7
